The source of these data is PubChem BioAssay (NCI).

Among the test systems are SK-MEL-2 melanoma; EKVX NSCLC; SN12C renal; UO-31 renal; TK-10 renal; ACHN renal; CAKI-1 renal; A498 renal; CCRF-CEM leukemia; MOLT-4 leukemia; SR leukemia; RPMI-8226 leukemia; OVCAR-8 ovarian; OVCAR-5 ovarian; OVCAR-4 ovarian; IGROV1 ovarian; OVCAR-3 ovarian; HS 578T breast; NCI/ADR-RES ovarian; SK-OV-3 ovarian.
Holding throughout (assay): NCI-60 one-dose screen, 48 h (100 = growth as untreated, 0 = no growth, -100 = all killed)
Common to all, as to details: 10 µM unless noted

Structures are written as SMILES. Compounds without any hit were thinned out: in the full panel of roughly 83,000, 20% have a hit.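 Plates (96-well) were seeded with cells, treated with compound at one concentration, and incubated for 48 hours before percent growth was determined.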 Values without a mark were called inactive. Activity calls are given as the source filed them. Rule for the calls: active = growth percent below 10; inactive = the rest.

On to `[2H]C([2H])([2H])Oc1c(F)cccc1/C=C/C(=O)/C=C(O)/C=C/c1cccc(F)c1OC([2H])([2H])[2H]`, for which the growth in the test on SK-MEL-2 melanoma was 101%; with EKVX NSCLC, 107%; in the test on SN12C renal, 93.4%; with UO-31 renal, 97.8%; with TK-10 renal it was 114%; with ACHN renal, 104%. Also, the growth in the test on CAKI-1 renal is 103%; in the test on A498 renal, 109%; in the test on CCRF-CEM leukemia, 90.9%; with MOLT-4 leukemia, 77.7%; with SR leukemia, 94.8%; in the test on RPMI-8226 leukemia it was 99.2%. Also, the growth with OVCAR-8 ovarian was 87%; with OVCAR-5 ovarian it was 104%; in the test on OVCAR-4 ovarian it was 89.1%; in the test on IGROV1 ovarian, 101%; in the test on OVCAR-3 ovarian, 108%; in the test with HS 578T breast it was 112%. Besides, the growth in the test on NCI/ADR-RES ovarian is 92.4%.
`CC(C)(C#N)c1cc(C(=O)Nc2cc(Nc3ncccc3-c3ncnc4nc[nH]c34)ccc2F)cc(C(F)(F)F)c1`: the growth was 5.07% (active) in the test with SK-MEL-2 melanoma; 62.8% in the test with EKVX NSCLC; 55.2% with SN12C renal; 17.5% with UO-31 renal; 68.5% in the test with TK-10 renal; 44.4% with ACHN renal. In addition, the growth is 24.3% in the test with CAKI-1 renal; 57% with CCRF-CEM leukemia; 57.6% in the test with MOLT-4 leukemia; 52.4% in the test with SR leukemia; 40.6% with RPMI-8226 leukemia; 49.5% in the test with OVCAR-8 ovarian. Further, the growth in the test with OVCAR-5 ovarian was 32.1%; in the test with OVCAR-4 ovarian, 46.6%; with SK-OV-3 ovarian, 91.1%; in the test on IGROV1 ovarian it was 8.69% (active); with OVCAR-3 ovarian it was 70.1%; with HS 578T breast, 30.9%. Besides, in the test with NCI/ADR-RES ovarian, the growth is 52.2%.
For the molecule `C/C=C(/C)C(=O)O[C@@H]1CC(C)(C)CC2C34OC(=O)[C@@]21CC[C@@]3(C)[C@]1(C)CCC2C(C)(C)C(=O)CC[C@]2(C)C1C[C@@H]4O` (some centres not stated), the growth in the test with SK-MEL-2 melanoma was 80.3%; in the test with EKVX NSCLC, 50.1%; with SN12C renal, 83.7%; with UO-31 renal it was 67.8%; in the test on TK-10 renal, 73.2%; in the test on ACHN renal it was 85.9%. Moreover, the growth with CAKI-1 renal is 59.6%; in the test with CCRF-CEM leukemia, 36.3%; in the test on MOLT-4 leukemia, 24.2%; in the test with SR leukemia, 28.5%; in the test with RPMI-8226 leukemia it was 26.2%; in the test with OVCAR-8 ovarian, 68.6%. The growth with OVCAR-5 ovarian was 95.3%; in the test on OVCAR-4 ovarian, 67.1%; with SK-OV-3 ovarian, 87.8%; in the test on IGROV1 ovarian, 72.6%; with OVCAR-3 ovarian it was 73.7%; with HS 578T breast, 78.3%. For the same molecule, the growth in the test with NCI/ADR-RES ovarian is 77%.
With `O=C(OCC(O)C(=O)NC12CC3CC(CC(C3)C1)C2)c1cccc(Br)c1` (configuration not stated), the growth with SK-MEL-2 melanoma is 103%; in the test on EKVX NSCLC it was 96.4%; in the test with SN12C renal, 102%; in the test with UO-31 renal, 84.9%; in the test on TK-10 renal, 109%; with ACHN renal, 101%. Moreover, the growth with CAKI-1 renal is 96.2%; in the test on CCRF-CEM leukemia, 81.9%; in the test with MOLT-4 leukemia, 87%; with SR leukemia, 84.9%; with RPMI-8226 leukemia, 94.6%; with OVCAR-8 ovarian, 95.9%. For the same molecule, the growth in the test on OVCAR-5 ovarian was 101%; with OVCAR-4 ovarian, 98.2%; in the test on SK-OV-3 ovarian, 102%; in the test with IGROV1 ovarian, 103%; with OVCAR-3 ovarian, 109%; with HS 578T breast it was 95.7%. In addition, the growth with NCI/ADR-RES ovarian is 101%.
On to `C#C[C@]1(O)CC[C@H]2[C@@H]3CC=C4c5sc(-c6ccccc6)nc5CC[C@]4(C)[C@H]3CC[C@@]21C`, for which the growth is 92% in the test on SK-MEL-2 melanoma; 92.8% in the test on EKVX NSCLC; 88.2% with SN12C renal; 77% in the test on UO-31 renal; 126% in the test on TK-10 renal; 85.6% in the test on ACHN renal. Besides, the growth in the test with CAKI-1 renal was 55.2%; with A498 renal, 91%; in the test on CCRF-CEM leukemia, 67.4%; in the test on MOLT-4 leukemia, 63.8%; in the test on SR leukemia, 30.9%; in the test with RPMI-8226 leukemia it was -12.6% (active). Moreover, the growth is 101% with OVCAR-8 ovarian; 85.6% with OVCAR-5 ovarian; 106% in the test on OVCAR-4 ovarian; 95.8% in the test on IGROV1 ovarian; 106% in the test on OVCAR-3 ovarian; 62% in the test with HS 578T breast. Moreover, the growth in the test with NCI/ADR-RES ovarian is 94.4%.
Take `CSc1nc(N)c2c(n1)NC(c1ccccc1)C1CCc3ccccc3C1=N2` (configuration not stated): the growth in the test on SK-MEL-2 melanoma was 30.1%; with EKVX NSCLC it was 40.9%; in the test on SN12C renal, 65.7%; in the test on UO-31 renal it was 43%; in the test on TK-10 renal, 112%; in the test on ACHN renal it was 72.3%. In addition, the growth with CAKI-1 renal is 48.2%; in the test with CCRF-CEM leukemia it was 20%; in the test on MOLT-4 leukemia it was 27.9%; in the test with SR leukemia it was 8.22% (active); with RPMI-8226 leukemia, 36.6%; in the test on OVCAR-8 ovarian, 42.1%. Besides, the growth in the test with OVCAR-5 ovarian was 121%; with OVCAR-4 ovarian, 41.6%; in the test with SK-OV-3 ovarian it was 85.8%; with IGROV1 ovarian it was 40.4%; in the test on OVCAR-3 ovarian it was 43.9%; in the test on HS 578T breast, 62%. Moreover, the growth in the test on NCI/ADR-RES ovarian was 35.8%.
Regarding `Cc1ccc(C(=O)Nc2ccc(CN3CCN(C)CC3)c(C(F)(F)F)c2)cc1C#Cc1cnc(N)c2ccccc12`, the growth is -26.6% (active) with SK-MEL-2 melanoma; 36% in the test with EKVX NSCLC; 11.3% in the test with SN12C renal; -34.9% (active) with UO-31 renal; 29.9% in the test with TK-10 renal; -91.8% (active) in the test with ACHN renal. In addition, the growth in the test on CAKI-1 renal is -81.6% (active); in the test on A498 renal it was -32.5% (active); with CCRF-CEM leukemia it was -15.7% (active); in the test on MOLT-4 leukemia, -45.2% (active); with SR leukemia, -8.12% (active); in the test with RPMI-8226 leukemia, -39.6% (active). The growth was -42.1% (active) in the test on OVCAR-8 ovarian; 2.98% (active) with OVCAR-5 ovarian; -52% (active) in the test with OVCAR-4 ovarian; -37.6% (active) in the test with IGROV1 ovarian; -57.7% (active) in the test with OVCAR-3 ovarian; -28.1% (active) with HS 578T breast. Also, the growth in the test with NCI/ADR-RES ovarian was -32.8% (active).
On to `O=C1c2cccnc2C(=O)c2c1c(C(=O)OCCCN1CCOCC1)c1ccccn21`, for which the growth in the test on SK-MEL-2 melanoma is -57.5% (active); in the test with EKVX NSCLC, 19.6%; with SN12C renal, -19.3% (active); in the test with UO-31 renal, -42.6% (active); in the test on TK-10 renal it was 21.9%; in the test on ACHN renal, -37.3% (active). The growth in the test on CAKI-1 renal is -11.4% (active); in the test with CCRF-CEM leukemia, -5.87% (active); in the test with MOLT-4 leukemia, 0.0972% (active); in the test with SR leukemia it was -2.21% (active); in the test with RPMI-8226 leukemia, -17.2% (active); in the test on OVCAR-8 ovarian, -46.2% (active). Further, the growth was -11.2% (active) in the test with OVCAR-5 ovarian; -19.1% (active) in the test with OVCAR-4 ovarian; -11.6% (active) with SK-OV-3 ovarian; -3.82% (active) in the test with IGROV1 ovarian; 2.32% (active) in the test on OVCAR-3 ovarian; 26.9% in the test with HS 578T breast. Moreover, the growth with NCI/ADR-RES ovarian was -13.7% (active).
